For 36 compounds, relative growth results are on record in the supplement of paper PMC12067926.

Structures are written as SMILES. Unmarked numbers belong to inactive results.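 Rule for the calls: active = growth AUC significantly below the DMSO wells by Dunnett test; inactive = the rest.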

The first experiment relates to Community 9. Briefly: relative growth (AUC of 72 h growth curve relative to DMSO control, dAUC) (ratio); higher = more growth (less inhibition), active = hit call of the paper. To be noted: 20 µM. In a few lines:
(§1)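 Growth was followed as A600, read hourly for 72 h on a plate reader after brief shaking. Isolates from Icelandic stream sediments and Silwood Park soil, and whole sediment communities, were first grown to carrying capacity in Luria–Bertani medium and then diluted 1:100 into 96-well plates with each chemical at 20 µM (1% DMSO). Relative growth (dAUC) is the spline-integrated area under the curve scaled to the mean of the DMSO controls, and the values are averages of three biological replicates.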
On to `N#Cc1c(Cl)c(Cl)c(Cl)c(C#N)c1Cl`, for which the relative growth is 0.784.
In the case of `O=C(NCCc1ncc(C(F)(F)F)cc1Cl)c1ccccc1C(F)(F)F`, the relative growth is 1.05.
The same measure, in the same setting: the result for `CCc1cc(C)cc(CC)c1-c1c(OC(=O)C(C)(C)C)n2n(c1=O)CCOCC2` reads 0.884.
The same measure, in the same setting: the result for `CC1(C)CON(Cc2ccccc2Cl)C1=O` reads 1.02; that for `CCOCn1c(-c2ccc(Cl)cc2)c(C#N)c(Br)c1C(F)(F)F`, 1.03; that for `COc1cc(C)c(C(=O)c2c(OC)ccc(Br)c2C)c(OC)c1OC`, 1.12.
On to `CCOc1ccc(C(C)(C)COCc2cccc(Oc3ccccc3)c2)cc1`, for which the relative growth was 0.965.
The same measure, in the same setting: the result for `CCCCCCCCCCCCNC(=N)N` reads 0.294 (active); that for `CN/C(=N/CC1CCOC1)N[N+](=O)[O-]` (centres undefined), 1.04; that for `CC1COC(Cn2cncn2)(c2ccc(Oc3ccc(Cl)cc3)cc2Cl)O1` (centres undefined), 1.21.
On the same count and under the same terms, the result for `CNC(=O)ON=C(C)SC` reads 1.04.
Still for that read-out and setting: the result for `CC(C)(C)c1ccc(CSc2cnn(C(C)(C)C)c(=O)c2Cl)cc1` reads 0.994; that for `Cc1nnc(-c2ccccc2)c(=O)n1N`, 0.918; that for `CCC(C)(C)C(=O)OC1=C(c2ccc(Cl)cc2Cl)C(=O)OC12CCCCC2`, 1.05.
Regarding `O=C(O)COc1ccc(Cl)cc1Cl`, the relative growth was 1.03.
Same read-out and setting: the same measure for `CC(C)N(C)S(=O)(=O)NC(=O)c1cc(-n2c(=O)cc(C(F)(F)F)n(C)c2=O)c(F)cc1Cl`: 1.14; for `COc1ncc(F)c2nc(S(=O)(=O)Nc3c(F)cccc3F)nn12`: 1.11.
`CCCCC(C#N)(Cn1cncn1)c1ccc(Cl)cc1` (centres undefined): the relative growth is 0.937.

For the next experiment, the system named is Flavobacterium 1 (Flavobacterium glaciei). Described as above. Particulars: 20 µM. In a few lines: as §1
For the compound `Nc1c([N+](=O)[O-])ccc(Oc2ccccc2)c1Cl`, the relative growth is 0.864.
Take `COCC(=O)N(c1c(C)cccc1C)[C@H](C)C(=O)OC`: the relative growth is 1.05.
The same measure, in the same setting: the same measure for `O=C(Nc1ccc(F)cc1F)c1cccnc1Oc1cccc(C(F)(F)F)c1`: 1.09; for `N#Cc1sc2c(=O)c3ccccc3c(=O)c=2sc1C#N`: 0.359 (active); for `CC(C)OC(=O)Nc1cccc(Cl)c1`: 0.971.
Still for that read-out and setting: the same measure for `N#C/N=C1\SCCN1Cc1ccc(Cl)nc1`: 1.1; for `CC(Oc1ccc(Oc2ncc(C(F)(F)F)cc2Cl)cc1)C(=O)O` (centres undefined): 0.929.
For the compound `Oc1ccccc1-c1ccccc1`, the relative growth is 0.75.
Take `C#CCOc1ccc(CCNC(=O)C(OCC#C)c2ccc(Cl)cc2)cc1OC` (centres undefined): the relative growth is 0.963.
As for `O=[N+]([O-])c1cc(C(F)(F)F)c(Cl)c([N+](=O)[O-])c1Nc1ncc(C(F)(F)F)cc1Cl`, the relative growth is 0.0154 (active).
Still for that read-out and setting: the same measure for `CC(C)CC(C)c1sccc1NC(=O)c1cn(C)nc1C(F)(F)F` (centres undefined): 1.02; for `O=C1C=C(N(Cc2ccc(Cl)nc2)CC(F)F)CO1`: 1.09; for `O=C(Nc1ccccc1-c1ccc(Cl)cc1)c1cccnc1Cl`: 1.04.
On the same count and under the same terms, the result for `CC(C)N1C(=O)c2ccccc2NS1(=O)=O` reads 1.09; that for `CCC(=O)Nc1ccc(Cl)c(Cl)c1`, 1.02.
For the compound `ClC1C(Cl)C(Cl)C(Cl)C(Cl)C1Cl` (centres undefined), the relative growth is 0.862.
For the compound `CN/C(=N\[N+](=O)[O-])NCc1cnc(Cl)s1`, the relative growth was 0.869.
On the same count and under the same terms, the result for `CCc1cnc(C2=NC(C)(C(C)C)C(=O)N2)c(C(=O)O)c1` (centres undefined) reads 0.988.
Still for that read-out and setting: the result for `N#Cc1c(Cl)c(Cl)c(Cl)c(C#N)c1Cl` reads 0.681 (active); that for `O=C(NCCc1ncc(C(F)(F)F)cc1Cl)c1ccccc1C(F)(F)F`, 0.987; that for `CCc1cc(C)cc(CC)c1-c1c(OC(=O)C(C)(C)C)n2n(c1=O)CCOCC2`, 1.02.
On the same count and under the same terms, the same measure for `CC1(C)CON(Cc2ccccc2Cl)C1=O`: 1.02; for `CCOCn1c(-c2ccc(Cl)cc2)c(C#N)c(Br)c1C(F)(F)F`: 1.03.
Take `COc1cc(C)c(C(=O)c2c(OC)ccc(Br)c2C)c(OC)c1OC`: the relative growth is 0.992.
As to `CCOc1ccc(C(C)(C)COCc2cccc(Oc3ccccc3)c2)cc1`, the relative growth was 0.785.
On the same count and under the same terms, the result for `CCCCCCCCCCCCNC(=N)N` reads 0.00294 (active); that for `CN/C(=N/CC1CCOC1)N[N+](=O)[O-]` (centres undefined), 1.04.
On the same count and under the same terms, the same measure for `CC1COC(Cn2cncn2)(c2ccc(Oc3ccc(Cl)cc3)cc2Cl)O1` (centres undefined): 0.367 (active).
Still for that read-out and setting: the result for `CNC(=O)ON=C(C)SC` reads 1.03; that for `CC(C)(C)c1ccc(CSc2cnn(C(C)(C)C)c(=O)c2Cl)cc1`, 0.923.
For `Cc1nnc(-c2ccccc2)c(=O)n1N`, the relative growth is 0.963.
Same read-out and setting: the result for `CCC(C)(C)C(=O)OC1=C(c2ccc(Cl)cc2Cl)C(=O)OC12CCCCC2` reads 0.794; that for `O=C(O)COc1ccc(Cl)cc1Cl`, 0.966.
Still for that read-out and setting: the result for `CC(C)N(C)S(=O)(=O)NC(=O)c1cc(-n2c(=O)cc(C(F)(F)F)n(C)c2=O)c(F)cc1Cl` reads 1.
On the same count and under the same terms, the result for `COc1ncc(F)c2nc(S(=O)(=O)Nc3c(F)cccc3F)nn12` reads 1.03; that for `CCCCC(C#N)(Cn1cncn1)c1ccc(Cl)cc1` (centres undefined), 0.856.
